Test results taken from the supplement of paper PMC11006884.
About 6,500 targets were measured; listed, in parts, are those with a hit and a random draw of the rest. About 2% of all pairs of compound and target were hits. Values without a mark were called inactive.

compound: COC(=O)C#Cc1ccccc1 [methyl 3-phenylpropiolate]; assay: log2 ratio of iodoacetamide-alkyne labeling of the cysteine site, DMSO over compound (competition); higher = stronger covalent engagement of the cysteine by the compound, active = 1 or more; conditions: 500 µM; treatment time 1 h; system: HEK293T cell lysate
How it was run: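 For each cysteine, the log2 competition ratio is mean control-channel reporter intensity over mean compound-channel reporter intensity. HEK293T lysate (2 mg/mL) was exposed to vehicle or electrophile (500 µM, 1 h, ambient temperature), labelled with iodoacetamide alkyne (1 h), clicked to sCIP-TMT reagents, digested overnight with trypsin at 37 °C, streptavidin-enriched and analysed by Orbitrap Eclipse LC-MS/MS with FAIMS and FragPipe. Cysteines quantified in only one of three replicates, each with duplicate channels, were excluded.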

UniProt O75818, sequence (O75818 whole entry): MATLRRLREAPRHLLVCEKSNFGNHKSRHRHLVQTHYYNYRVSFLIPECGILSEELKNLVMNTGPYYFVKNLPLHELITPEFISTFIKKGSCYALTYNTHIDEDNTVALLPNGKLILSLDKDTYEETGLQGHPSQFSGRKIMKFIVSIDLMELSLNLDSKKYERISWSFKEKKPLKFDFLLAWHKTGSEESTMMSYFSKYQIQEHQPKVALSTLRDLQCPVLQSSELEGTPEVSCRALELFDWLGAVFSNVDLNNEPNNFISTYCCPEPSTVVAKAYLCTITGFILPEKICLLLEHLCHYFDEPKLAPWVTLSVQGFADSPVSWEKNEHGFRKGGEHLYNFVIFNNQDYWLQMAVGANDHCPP
UniProt O14662, sequence (O14662 whole entry): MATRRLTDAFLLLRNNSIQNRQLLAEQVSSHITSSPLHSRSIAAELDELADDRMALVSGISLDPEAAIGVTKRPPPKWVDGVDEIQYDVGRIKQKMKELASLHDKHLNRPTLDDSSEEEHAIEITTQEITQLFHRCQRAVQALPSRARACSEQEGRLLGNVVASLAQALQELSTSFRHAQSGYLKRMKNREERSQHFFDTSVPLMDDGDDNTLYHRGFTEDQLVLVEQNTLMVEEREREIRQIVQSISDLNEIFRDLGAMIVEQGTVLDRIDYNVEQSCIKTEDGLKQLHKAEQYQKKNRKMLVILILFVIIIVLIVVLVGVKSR
UniProt O15164, sequence (O15164 whole entry, looked up): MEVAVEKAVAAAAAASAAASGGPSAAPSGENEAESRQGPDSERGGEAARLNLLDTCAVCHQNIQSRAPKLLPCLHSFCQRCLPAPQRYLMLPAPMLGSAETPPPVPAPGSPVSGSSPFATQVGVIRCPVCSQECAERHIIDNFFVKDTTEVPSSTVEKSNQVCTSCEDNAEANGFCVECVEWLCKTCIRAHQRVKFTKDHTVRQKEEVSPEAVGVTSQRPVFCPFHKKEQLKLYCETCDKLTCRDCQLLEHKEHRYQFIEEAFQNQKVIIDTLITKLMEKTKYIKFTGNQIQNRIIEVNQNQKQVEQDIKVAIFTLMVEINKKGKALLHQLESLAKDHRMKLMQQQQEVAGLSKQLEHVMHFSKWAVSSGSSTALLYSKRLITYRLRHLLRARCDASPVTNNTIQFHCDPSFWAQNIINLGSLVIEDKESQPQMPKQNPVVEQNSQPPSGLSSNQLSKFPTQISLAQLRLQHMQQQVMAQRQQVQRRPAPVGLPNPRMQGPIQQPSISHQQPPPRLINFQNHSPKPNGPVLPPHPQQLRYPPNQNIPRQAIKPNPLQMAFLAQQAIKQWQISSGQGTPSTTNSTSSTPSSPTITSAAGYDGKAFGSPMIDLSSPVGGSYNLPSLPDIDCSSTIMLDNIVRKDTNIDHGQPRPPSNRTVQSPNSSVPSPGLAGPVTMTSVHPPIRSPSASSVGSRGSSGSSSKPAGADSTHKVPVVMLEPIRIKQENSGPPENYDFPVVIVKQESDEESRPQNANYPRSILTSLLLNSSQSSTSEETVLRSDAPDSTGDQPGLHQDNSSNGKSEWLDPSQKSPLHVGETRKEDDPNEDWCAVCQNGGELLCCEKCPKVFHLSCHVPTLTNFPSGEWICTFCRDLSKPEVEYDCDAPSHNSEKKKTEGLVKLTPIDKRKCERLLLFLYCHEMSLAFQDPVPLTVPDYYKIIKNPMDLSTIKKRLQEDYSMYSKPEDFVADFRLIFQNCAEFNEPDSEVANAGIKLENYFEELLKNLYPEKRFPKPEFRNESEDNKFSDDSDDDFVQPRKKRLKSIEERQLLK
UniProt O75663, sequence (O75663 whole entry, looked up): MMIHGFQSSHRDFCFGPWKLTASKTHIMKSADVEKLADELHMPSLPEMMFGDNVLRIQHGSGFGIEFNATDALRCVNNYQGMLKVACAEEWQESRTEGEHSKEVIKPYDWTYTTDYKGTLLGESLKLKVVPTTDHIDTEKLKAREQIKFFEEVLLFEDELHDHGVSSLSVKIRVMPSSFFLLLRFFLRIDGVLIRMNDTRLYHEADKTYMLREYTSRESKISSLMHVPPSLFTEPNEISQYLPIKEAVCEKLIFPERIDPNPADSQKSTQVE
UniProt O43148, sequence (O43148 whole entry, looked up): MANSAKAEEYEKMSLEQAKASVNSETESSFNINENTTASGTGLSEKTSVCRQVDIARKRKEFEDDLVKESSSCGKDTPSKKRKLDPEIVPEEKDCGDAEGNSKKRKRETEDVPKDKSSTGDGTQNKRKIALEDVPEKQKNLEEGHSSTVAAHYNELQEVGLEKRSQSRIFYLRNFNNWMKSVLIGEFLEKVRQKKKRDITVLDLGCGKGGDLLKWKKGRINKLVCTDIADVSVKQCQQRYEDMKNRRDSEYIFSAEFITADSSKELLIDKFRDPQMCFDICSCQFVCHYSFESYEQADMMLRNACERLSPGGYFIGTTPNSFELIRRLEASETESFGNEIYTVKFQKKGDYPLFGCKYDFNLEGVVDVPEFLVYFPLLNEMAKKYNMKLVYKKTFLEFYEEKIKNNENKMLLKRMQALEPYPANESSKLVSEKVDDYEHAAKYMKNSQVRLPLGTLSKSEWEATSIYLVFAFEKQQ
UniProt O43583, sequence (O43583 whole entry, looked up): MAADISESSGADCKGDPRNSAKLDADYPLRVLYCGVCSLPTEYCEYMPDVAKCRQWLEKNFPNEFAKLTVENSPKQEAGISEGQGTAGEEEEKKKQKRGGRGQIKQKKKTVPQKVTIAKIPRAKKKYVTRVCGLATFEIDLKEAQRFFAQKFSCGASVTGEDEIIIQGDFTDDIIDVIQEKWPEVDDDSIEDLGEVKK
UniProt O75665, sequence (O75665 whole entry): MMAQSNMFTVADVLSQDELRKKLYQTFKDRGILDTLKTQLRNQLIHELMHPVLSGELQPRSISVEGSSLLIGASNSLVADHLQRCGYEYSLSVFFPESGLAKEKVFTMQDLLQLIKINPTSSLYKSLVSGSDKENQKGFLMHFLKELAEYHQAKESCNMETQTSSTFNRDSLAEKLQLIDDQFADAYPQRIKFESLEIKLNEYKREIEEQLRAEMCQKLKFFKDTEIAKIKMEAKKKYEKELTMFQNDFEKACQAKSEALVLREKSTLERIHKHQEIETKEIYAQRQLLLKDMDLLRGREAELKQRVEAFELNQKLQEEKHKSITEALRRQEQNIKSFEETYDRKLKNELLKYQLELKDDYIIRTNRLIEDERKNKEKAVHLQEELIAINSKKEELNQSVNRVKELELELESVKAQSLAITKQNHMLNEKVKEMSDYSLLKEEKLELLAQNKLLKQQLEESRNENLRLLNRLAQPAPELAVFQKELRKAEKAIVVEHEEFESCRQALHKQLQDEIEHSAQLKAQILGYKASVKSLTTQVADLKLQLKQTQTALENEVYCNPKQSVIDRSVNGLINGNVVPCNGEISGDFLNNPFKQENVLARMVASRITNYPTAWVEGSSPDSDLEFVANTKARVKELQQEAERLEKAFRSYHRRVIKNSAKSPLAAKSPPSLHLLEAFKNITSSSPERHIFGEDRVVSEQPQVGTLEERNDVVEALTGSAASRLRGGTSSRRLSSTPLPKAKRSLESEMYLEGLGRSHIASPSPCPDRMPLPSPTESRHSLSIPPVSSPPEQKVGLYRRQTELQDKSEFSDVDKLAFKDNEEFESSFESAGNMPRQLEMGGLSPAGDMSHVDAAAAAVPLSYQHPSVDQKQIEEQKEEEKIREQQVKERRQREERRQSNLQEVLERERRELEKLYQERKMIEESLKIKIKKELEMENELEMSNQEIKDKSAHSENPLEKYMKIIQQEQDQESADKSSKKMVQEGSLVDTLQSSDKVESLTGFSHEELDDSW
UniProt O75348, sequence (O75348 whole entry, looked up): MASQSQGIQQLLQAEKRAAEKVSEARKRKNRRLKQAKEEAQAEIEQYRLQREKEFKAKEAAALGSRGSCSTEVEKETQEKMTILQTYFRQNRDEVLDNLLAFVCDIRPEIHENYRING
UniProt O00425, sequence (O00425 whole entry, looked up): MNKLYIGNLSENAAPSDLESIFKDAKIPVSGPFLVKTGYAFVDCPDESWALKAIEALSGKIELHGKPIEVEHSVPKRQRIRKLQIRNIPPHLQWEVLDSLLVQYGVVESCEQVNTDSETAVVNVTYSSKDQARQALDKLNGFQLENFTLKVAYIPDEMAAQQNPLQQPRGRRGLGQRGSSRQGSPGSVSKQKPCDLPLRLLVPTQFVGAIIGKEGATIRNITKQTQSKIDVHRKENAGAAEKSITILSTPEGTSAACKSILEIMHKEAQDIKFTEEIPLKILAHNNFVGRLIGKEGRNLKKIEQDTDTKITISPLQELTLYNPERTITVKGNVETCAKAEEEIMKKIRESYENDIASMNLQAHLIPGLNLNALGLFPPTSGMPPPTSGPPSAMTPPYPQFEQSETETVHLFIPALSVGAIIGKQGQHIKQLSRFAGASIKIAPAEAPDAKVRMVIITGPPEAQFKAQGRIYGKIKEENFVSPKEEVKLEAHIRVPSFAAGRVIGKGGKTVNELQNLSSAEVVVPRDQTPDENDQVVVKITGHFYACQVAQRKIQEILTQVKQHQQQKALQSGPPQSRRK
UniProt O00244, sequence (O00244 whole entry, looked up): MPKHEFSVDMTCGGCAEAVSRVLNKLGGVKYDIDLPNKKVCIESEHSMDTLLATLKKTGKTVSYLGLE
UniProt O75821, sequence (O75821 whole entry, looked up): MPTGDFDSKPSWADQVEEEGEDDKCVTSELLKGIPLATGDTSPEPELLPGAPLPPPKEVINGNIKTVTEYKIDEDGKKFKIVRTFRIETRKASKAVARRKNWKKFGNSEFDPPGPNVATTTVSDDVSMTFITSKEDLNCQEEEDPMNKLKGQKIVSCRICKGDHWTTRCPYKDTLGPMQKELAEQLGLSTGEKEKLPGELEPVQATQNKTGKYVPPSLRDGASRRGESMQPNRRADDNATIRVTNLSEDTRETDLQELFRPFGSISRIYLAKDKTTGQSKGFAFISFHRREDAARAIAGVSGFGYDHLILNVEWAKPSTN

Target	log2 ratio of iodoacetamide-alkyne labeling
PRPF4 C237 (UniProt O43172)	1.42 (active)
ARHGEF11 C1500 (UniProt O15085)	0.0286
UTP20 C2058 (UniProt O75691)	0.539
DENR C13 (UniProt O43583)	0.235
EPB41L2 C424 (UniProt O43491)	0.17
TRAFD1 C482 (UniProt O14545)	1.55 (active)
NVL C192 (UniProt O15381)	0.306
OFD1 C581 (UniProt O75665)	0.478
EIF3D C196 (UniProt O15371)	0.719
GEMIN2 C63 (UniProt O14893)	0.211
ARHGEF11 C1166 (UniProt O15085)	0.618
SF3B1 C1035 (UniProt O75533)	0.375
UniProt O60232_C56	0.126
NVL C550 (UniProt O15381)	-0.302
RNMT C73 (UniProt O43148)	0.607
KATNA1 C491 (UniProt O75449)	0.112
PFAS C606 (UniProt O15067)	1.53 (active)
TRIM24 C81 (UniProt O15164)	0.0661
EIF3G C139 (UniProt O75821)	0.259
FLNB C455 (UniProt O75369)	1.24 (active)

Target	log2 ratio of iodoacetamide-alkyne labeling
FLNB C2556 (UniProt O75369)	0.079
PFAS C270 (UniProt O15067)	0.115
A0AVT1_C347	2.27 (active)
EIF3D C437 (UniProt O15371)	-0.116
ATP6V1G1 C104 (UniProt O75348)	0.03
FANCG C417 (UniProt O15287)	0.36
ANKRD28 C701 (UniProt O15084)	0.336
UniProt O43303_C535	0.837
STX16 C150 (UniProt O14662)	0.0256
ATOX1 C12 (UniProt O00244)	1.27 (active)
HGS C166 (UniProt O14964)	0.319
PRPF6 C698 (UniProt O94906)	0.0824
DNM1L C361 (UniProt O00429)	0.736
IGF2BP3 C546 (UniProt O00425)	0.284
TIPRL C87 (UniProt O75663)	1.32 (active)
UniProt O00148_C62	0.591
UniProt O15042_C291	1 (active)
UniProt A0MZ66_C565	0.734
RPP40 C49 (UniProt O75818)	0.0974
